Screening results: PubChem, several laboratories
CYP2C9 activ: CYP2C9 (human) activation | P11712 | recombinant CYP2C9, luciferin-H conversion, luminescence; active compounds read high; factor 1 = untreated enzyme, 0 = blocked | activation factor at 5 µM | actives 1.4% (n = 96,000);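 active means activation factor of 2 or more for CYP2C9 at a 5 µM dose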;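 further: 0 = sulfaphenazole-blocked wells and 1 = vehicle-only wells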
CYP2C9 inhib: blocks human cytochrome P450 2C9; CYP2C9 Supersomes, luciferin-H conversion, luminescence; inhibition, % at 5 µM; actives 20% (n = 96,000); AID 777;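 active means blocking of liver enzyme CYP2C9 beyond about 50% at 5 µM, limit read from the data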
CYP2C19 activ: activators of human cytochrome P450 2C19; P33261; recombinant CYP2C19, luciferin-H EGE luminescence; active compounds read high; 0 = fully inhibited enzyme, 1 = untreated enzyme; activation factor at 5 µM; 96,000 tested, under 10 active;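 active means activation factor of at least 2 at 5 µM in the primary screen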;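 further: 0 = wells with 2.5 mM tranylcypromine and 1 = vehicle-only wells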
Cav3 T inh: blocks human Cav3.2 T-type calcium channel; actives 4% (n = 100,000); B-score at 10 µM; O95180; Cav3.2-expressing cells, Fluo-4 calcium fluorescence FDSS; active compounds read low;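 active means single-dose well whose peak fluorescence ratio is a statistical outlier from its plate by either plate-standardised score or position-corrected B-score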
CYP2C19 inh: inhibitors of human CYP2C19; inhibition, % at 5 µM; actives 21% (n = 96,000); P33261; CYP2C19 Supersomes, luciferin-H EGE luminescence, 30 min;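 active means CYP2C19 inhibition above a set limit at 5 µM in the primary screen, cut at about 50% in these data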;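 further: plate controls were negative control wells for no effect and 2.5 mM tranylcypromine positive control for full effect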
Pyk2 oligo antag: antagonists of human Pyk2 oligomerization; Q293 cells, Pyk2 FERM NanoBiT luminescence; active compounds read low; z-score (the deposit names both 25 µM and 10 µM); actives 0.83% (n = 99,000);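 active means Z-score of -3 or lower, scaled per plate to the spread of control and sample wells; inactive means z-score above -3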;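 further: negative z-score means lost luminescence so less FERM oligomerization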
Target sequence (Q14289 whole entry, looked up): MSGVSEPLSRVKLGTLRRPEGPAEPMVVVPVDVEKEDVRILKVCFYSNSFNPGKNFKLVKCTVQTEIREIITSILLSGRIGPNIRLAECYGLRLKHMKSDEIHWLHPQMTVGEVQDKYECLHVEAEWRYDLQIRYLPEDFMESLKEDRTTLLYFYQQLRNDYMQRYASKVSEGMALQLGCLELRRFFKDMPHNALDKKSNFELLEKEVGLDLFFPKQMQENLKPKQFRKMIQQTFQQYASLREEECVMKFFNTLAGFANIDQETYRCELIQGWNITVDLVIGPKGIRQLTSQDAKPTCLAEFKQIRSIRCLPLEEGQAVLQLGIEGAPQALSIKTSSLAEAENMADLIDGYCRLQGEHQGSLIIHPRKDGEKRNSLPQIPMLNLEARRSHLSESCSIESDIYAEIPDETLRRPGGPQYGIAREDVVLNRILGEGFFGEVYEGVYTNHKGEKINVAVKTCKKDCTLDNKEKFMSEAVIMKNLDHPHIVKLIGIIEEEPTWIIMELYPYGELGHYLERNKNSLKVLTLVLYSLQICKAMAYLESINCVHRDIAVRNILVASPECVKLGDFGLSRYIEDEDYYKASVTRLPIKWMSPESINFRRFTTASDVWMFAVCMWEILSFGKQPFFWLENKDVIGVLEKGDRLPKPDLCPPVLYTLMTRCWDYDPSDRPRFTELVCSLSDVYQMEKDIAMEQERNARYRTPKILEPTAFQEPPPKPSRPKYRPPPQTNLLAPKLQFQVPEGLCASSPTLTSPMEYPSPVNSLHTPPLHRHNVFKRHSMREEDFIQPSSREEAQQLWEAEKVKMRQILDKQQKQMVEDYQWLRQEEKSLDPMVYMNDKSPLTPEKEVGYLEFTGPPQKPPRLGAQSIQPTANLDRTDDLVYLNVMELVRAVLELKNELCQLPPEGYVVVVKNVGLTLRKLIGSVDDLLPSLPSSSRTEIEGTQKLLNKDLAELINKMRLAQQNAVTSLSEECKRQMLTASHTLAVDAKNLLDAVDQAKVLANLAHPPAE
* = called active by the depositor. Compounds with a hit are over-represented: about 27% of the library has one in this group of screens.

For CCOC(=O)Nc1cccc(OCC(=O)Nc2ccccc2OCC)c1 the results were CYP2C9 activ 1.3, CYP2C9 inhib -33, CYP2C19 activ 0.1, Cav3 T inh -0.051, CYP2C19 inh 88* and Pyk2 oligo antag -1.9.
`C/C(=N\NC(=O)CC1N=C(Cc2ccccc2)NNC1=O)c1ccc(Cl)cc1Cl` (configuration not stated) gave CYP2C9 activ 0.8, CYP2C9 inhib 24, CYP2C19 activ 0.8, Cav3 T inh -4.7*, CYP2C19 inh 19 and Pyk2 oligo antag 0.65.
COc1cc(C)c(S(=O)(=O)N2CCOCC2)cc1C was read as Cav3 T inh -0.0048 and Pyk2 oligo antag 0.45.
For N#Cc1ccccc1NC(=O)CSc1nnc(-c2ccc(F)cc2)n1-c1ccccc1 the results were CYP2C9 activ 0.5, CYP2C9 inhib 45, CYP2C19 activ 0.4, CYP2C19 inh 63* and Pyk2 oligo antag -0.51.
For N#Cc1ccc(NC(=O)CCc2ccc(S(=O)(=O)N3CCOCC3)cc2)cc1 the results were CYP2C9 activ 0.3, CYP2C9 inhib 70*, CYP2C19 activ 0.8, Cav3 T inh 0.43, CYP2C19 inh 15 and Pyk2 oligo antag 0.27.
For Cc1cc(C(c2nnnn2Cc2ccccc2)N2CCOCC2)c(C)n1-c1ccc2c(c1)OCO2 (configuration not stated) the results were CYP2C9 activ 0.1, CYP2C9 inhib 90*, CYP2C19 activ 0, Cav3 T inh -4.6*, CYP2C19 inh 96* and Pyk2 oligo antag -0.49.
`COc1ccc2[nH]c(-c3ccc(C)cc3)cc(=O)c2c1` gave Cav3 T inh 0.049.
`Cc1ccc(S(=O)(=O)NCCn2c(C)cc3ccccc32)cc1` gave CYP2C9 activ 0.3, CYP2C9 inhib 68*, CYP2C19 activ 0.3 and CYP2C19 inh 67*.
`Cc1ccc(-n2nc(C)c(C3C(C#N)=C(N)OC4=C3C(=O)CC(C)(C)C4)c2Cl)cc1` (configuration not stated) gave CYP2C9 activ 0.9, CYP2C9 inhib 11, CYP2C19 activ 0.9 and CYP2C19 inh 7.
CN(c1ccccc1C(=O)NCC1CCCO1)S(C)(=O)=O (configuration not stated) was read as CYP2C9 activ 1.1, CYP2C9 inhib -7, CYP2C19 activ 1, Cav3 T inh -0.024, CYP2C19 inh 2 and Pyk2 oligo antag 0.85.
`COCCN1CCn2c(nc3cc(NC(=O)c4ccc(OC)cc4)ccc32)C1` gave CYP2C9 activ 0.7, CYP2C9 inhib 31, CYP2C19 activ 0.8, Cav3 T inh 1.3, CYP2C19 inh 15 and Pyk2 oligo antag -0.89.
For CC(C(=O)NCc1ccccc1)N(CCN1CCOCC1)C(=O)c1snc(C(N)=O)c1N (configuration not stated) the results were CYP2C9 activ 1.1, CYP2C9 inhib -11, CYP2C19 activ 0.9 and CYP2C19 inh 8.
CCOC(=O)CSc1nc(-c2ccncc2)ccc1C#N was read as CYP2C9 activ 0.7, CYP2C9 inhib 30, CYP2C19 activ 0.9, Cav3 T inh 2.1, CYP2C19 inh 11 and Pyk2 oligo antag 0.09.
`CCOC(=O)c1c(C)[nH]c(C)c1C(=O)COC(=O)c1ccc(Cl)c(S(N)(=O)=O)c1` gave CYP2C9 activ 0.8, CYP2C9 inhib 16, CYP2C19 activ 0.1, Cav3 T inh -0.091, CYP2C19 inh 92* and Pyk2 oligo antag -0.22.
For COc1ccccc1NC(=O)CC1C(=O)Nc2c1c(=O)n(C)c(=O)n2C (configuration not stated) the results were CYP2C9 activ 0.4, CYP2C9 inhib 58*, CYP2C19 activ 0.9, Cav3 T inh -0.091, CYP2C19 inh 10 and Pyk2 oligo antag 0.31.
Screening Cc1nn(-c2ccccc2)c2c1C(O)n1c(nc3ccccc31)S2 (configuration not stated) returned CYP2C9 activ 0.4, CYP2C9 inhib 58*, CYP2C19 activ 0.3, Cav3 T inh -0.11, CYP2C19 inh 70* and Pyk2 oligo antag -2.1.
For Cc1ccc(S(=O)(=O)Cn2nnnc2C(C(C)C)N2CCSCC2)cc1 (configuration not stated) the results were CYP2C9 activ 0.3, CYP2C9 inhib 69*, CYP2C19 activ 0.8, Cav3 T inh -0.039, CYP2C19 inh 24 and Pyk2 oligo antag 0.08.
Screening COc1ccc2cc(C(=O)NC3CCCCC3)c(=O)oc2c1 returned CYP2C9 activ 0.3, CYP2C9 inhib 70*, CYP2C19 activ 0, Cav3 T inh -0.23, CYP2C19 inh 96* and Pyk2 oligo antag 0.13.
Screening CC(=O)c1cc(C#N)c(SCC(=O)OC(C)C)nc1C returned CYP2C9 activ 0.8, CYP2C9 inhib 24, CYP2C19 activ 0.6, Cav3 T inh 0.44, CYP2C19 inh 37 and Pyk2 oligo antag 0.42.
`Nc1nnc(SCC(=O)NC2CCCCC2)s1` gave Cav3 T inh 0.12 and Pyk2 oligo antag 0.06.
Screening CSc1nc(N2CCCC2)c2c(c1C#N)CC(C)(C)OC2 returned CYP2C9 activ 0.7, CYP2C9 inhib 29, CYP2C19 activ 0.8, Cav3 T inh 0.0032, CYP2C19 inh 19 and Pyk2 oligo antag 0.06.
`O=C(NCc1ccc2c(c1)OCO2)C1CCC(CNS(=O)(=O)c2ccccc2)CC1` (configuration not stated) gave Cav3 T inh -3.8* and Pyk2 oligo antag 0.12.
CCN(CC)c1nc2ccccc2nc1C(C#N)C(=O)NCCCOC (configuration not stated) was read as CYP2C9 activ 0.2, CYP2C9 inhib 79*, CYP2C19 activ 0.4, Cav3 T inh -2.5, CYP2C19 inh 56* and Pyk2 oligo antag 1.3.
`O=C1NC(=O)/C(=C\c2ccccc2Oc2ccc(F)c(F)c2)S1` gave CYP2C9 activ 0.2, CYP2C9 inhib 85*, CYP2C19 activ 0.9, CYP2C19 inh 13 and Pyk2 oligo antag 0.87.
Screening Cc1ccc(C(=O)NC(=S)Nc2ccccc2C(F)(F)F)cc1 returned CYP2C9 activ 1.4, CYP2C9 inhib -37, CYP2C19 activ 0.9, Cav3 T inh -1.1, CYP2C19 inh 8 and Pyk2 oligo antag -0.3.
`COc1ccc(NC(=O)c2nc3nccc(C)n3n2)cn1` gave CYP2C9 activ 1.2, CYP2C9 inhib -19, CYP2C19 activ 1.1, Cav3 T inh -0.25, CYP2C19 inh -10 and Pyk2 oligo antag 1.6.
For CCC(C(=O)NCc1ccco1)N(C(=O)CNS(=O)(=O)c1ccc(C)cc1)c1ccccc1OC (configuration not stated) the results were CYP2C9 activ 0.9, CYP2C9 inhib 13, CYP2C19 activ 0.8, Cav3 T inh -3.5*, CYP2C19 inh 23 and Pyk2 oligo antag 0.49.
For Cc1nonc1NC(=O)CSc1nnc(-c2ccoc2C)n1C the results were CYP2C9 activ 1.1, CYP2C9 inhib -10, CYP2C19 activ 0.9, Cav3 T inh -0.86, CYP2C19 inh 7 and Pyk2 oligo antag 0.39.
CC1(C)CC(=O)CC(=Nc2ccc(C(=O)O)cc2)C1 was read as CYP2C9 activ 1.1, CYP2C9 inhib -12, CYP2C19 activ 1.1, Cav3 T inh 0.034, CYP2C19 inh -10 and Pyk2 oligo antag 0.27.
